Laboratory results as given in the supplement of paper PMC12350171.
Structures can show the parent of a compound that is named as a salt. Values without a mark were called inactive.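 How the source made its calls: active = AUC significantly below DMSO controls by Student t-fit with adjusted P under 0.01; inactive = not significantly reduced.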

tested on: Haemophilus parainfluenzae; assay: growth AUC normalised to DMSO control (fraction of control); higher = less growth inhibition, active = hit call of the paper; conditions: 20 µM
How it was run: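 For the AUC endpoint, growth curves were integrated by the trapezoidal rule up to the exponential-to-stationary transition and normalised to DMSO controls on the same plate. The curves came from OD578 readings taken hourly for 24 h, in three biological replicates. Pathogens had been passaged anaerobically twice and inoculated at an OD578 of 0.01 into pre-reduced mGAM plates carrying 20 μM compound and 1% DMSO, sealed with breathable membranes. Medium for Haemophilus parainfluenzae also contained hemin and NAD.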

Compound	growth AUC normalised to DMSO control
CC(=O)OCC(CCn1cnc2cnc(N)nc21)COC(C)=O [Famciclovir]	1.02
CC(=O)OC[C@H]1O[C@@H]([S-])[C@H](OC(C)=O)[C@@H](OC(C)=O)[C@@H]1OC(C)=O.CCP(CC)CC.[Au+] [Auranofin]	0.189 (active)
NCCCC[C@H](N[C@@H](CCc1ccccc1)C(=O)O)C(=O)N1CCC[C@H]1C(=O)O [Lisinopril]	0.992
CC1(C)S[C@@H]2[C@H](NC(=O)[C@H](C(=O)O)c3ccsc3)C(=O)N2[C@H]1C(=O)O [Ticarcillin sodium]	0.0663 (active)
CNC(=C[N+](=O)[O-])NCCSCc1csc(CN(C)C)n1 [Nizatidine]	0.993
C[C@]12C=CC(=O)C=C1CC[C@H]1[C@@H]3C[C@@H](O)[C@](O)(C(=O)CO)[C@@]3(C)C[C@H](O)[C@@]12F [Triamcinolone]	1.01
CCc1cccc2c3c([nH]c12)C(CC)(CC(=O)O)OCC3 (stereo not given) [Etodolac]	1.02
C[N+]1(C)CCC(=C(c2ccccc2)c2ccccc2)CC1 [Diphemanil methylsulfate]	0.949
CCOC(=O)C1=C(C)NC(C)=C(C(=O)OCC)C1c1ccccc1/C=C/C(=O)OC(C)(C)C [Lacidipine]	1.01
CN1CCCC(n2nc(Cc3ccc(Cl)cc3)c3ccccc3c2=O)CC1 (stereo not given) [Azelastine hydrochloride]	0.994
CCCCOc1ccc(OCCCN2CCOCC2)cc1 [Pramoxine hydrochloride]	0.936
CCOC(=O)Nc1ccc2c(c1)N(C(=O)CCN1CCOCC1)c1ccccc1S2 [Moricizine hydrochloride]	0.998
COc1ccc(OC)c(C(O)CNC(=O)CN)c1 (stereo not given) [Midodrine hydrochloride]	1.02
CCOC(=O)[N-]c1c[n+](N2CCOCC2)no1 [Molsidomine]	1.03
CN(C(=O)CN(CCO)CC(=O)N(C)C(C)(C)Cc1ccccc1)C(C)(C)Cc1ccccc1 [Oxethazaine]	0.737
C=CC1=C(C(=O)O)N2C(=O)[C@@H](NC(=O)/C(=N\OCC(=O)O)c3csc(N)n3)[C@H]2SC1 [Cefixime]	0.0416 (active)
Clc1ccc(CSC(Cn2ccnc2)c2ccc(Cl)cc2Cl)cc1 (stereo not given) [Sulconazole nitrate]	1.08
CCn1cc(C(=O)O)c(=O)c2cnc(N3CCNCC3)nc21 [Pipemidic acid]	0.915
CCC(=O)O[C@@H](O[P@](=O)(CCCCc1ccccc1)CC(=O)N1C[C@H](C2CCCCC2)C[C@H]1C(=O)O)C(C)C [Fosinopril]	1.02
CN1CCN(c2c(F)cc3c(=O)c(C(=O)O)cn(CCF)c3c2F)CC1 [Fleroxacin]	0.0399 (active)
CC1(C)S[C@@H]2[C@H](NC(=O)Cc3ccccc3)C(=O)N2[C@H]1C(=O)O [Benzylpenicillin sodium]	0.0512 (active)
CCCCNc1ccc(C(=O)OCCOCCOCCOCCOCCOCCOCCOCCOCCOC)cc1 [Benzonatate]	1
CC(=O)[C@H]1CC[C@H]2[C@@H]3CCC4=CC(=O)CC[C@]4(C)[C@H]3CC[C@]12C [Progesterone]	1.03
CC(=O)O[C@H]1C(=O)[C@@]2(C)[C@H]([C@H](OC(=O)c3ccccc3)[C@]3(O)C[C@H](OC(=O)[C@H](O)[C@@H](NC(=O)c4ccccc4)c4ccccc4)C(C)=C1C3(C)C)[C@]1(OC(C)=O)CO[C@@H]1C[C@@H]2O [Paclitaxel]	1.08
O=c1[nH]cnc2c1ncn2[C@H]1CC[C@@H](CO)O1 [Didanosine]	1.03
Clc1ccc(Nc2nnc(Cc3ccncc3)c3ccccc23)cc1 [Vatalanib]	1.04
C[C@]12CC[C@@H]3c4ccc(O)cc4CC[C@H]3[C@@H]1CCC2=O [Estrone]	0.966
O=C(OCC(O)CO)c1ccccc1Nc1ccnc2cc(Cl)ccc12 (stereo not given) [Glafenine hydrochloride]	0.978
Clc1ccc2c(c1)CCc1cccnc1C2=C1CCNCC1 [Desloratadine]	1.03
Cn1c(=O)c2nc[nH]c2n(C)c1=O [Theophylline monohydrate]	0.98
